# Reference: ChEMBL document CHEMBL3988442, “University of Dundee, Small-Polar-MMV Screening Library” (2021)
# Out of some 69,000 compounds screened, about 420 (0.61%) showed an effect of 50% or more. Only a selection was taken, and strong results are over-represented in it overall.
# Biological target: T1, Histidine--tRNA ligase (Leishmania infantum) (UniProt A4I591)
# T1 sequence (whole entry): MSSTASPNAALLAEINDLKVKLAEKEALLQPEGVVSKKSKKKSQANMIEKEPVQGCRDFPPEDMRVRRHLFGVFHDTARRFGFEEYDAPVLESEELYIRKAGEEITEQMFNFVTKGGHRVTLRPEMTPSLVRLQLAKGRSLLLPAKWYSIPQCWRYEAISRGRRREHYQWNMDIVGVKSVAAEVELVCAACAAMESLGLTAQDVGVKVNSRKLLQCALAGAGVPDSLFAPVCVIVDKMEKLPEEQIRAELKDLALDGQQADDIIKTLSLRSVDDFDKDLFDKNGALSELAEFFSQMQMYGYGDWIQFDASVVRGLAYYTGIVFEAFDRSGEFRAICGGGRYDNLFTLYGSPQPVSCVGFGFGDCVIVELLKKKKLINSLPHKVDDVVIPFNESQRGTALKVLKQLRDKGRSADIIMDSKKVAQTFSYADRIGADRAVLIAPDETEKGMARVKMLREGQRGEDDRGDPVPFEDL
# Assay: Leishmania infantum Histidine tRNA synthetase (LdHisRS)
# Assay type: functional
# Design: scale not given: in the data most compounds retested in dose-response had high values
# Conditions: 30 µM
row,SMILES,Percent Effect [%]
1,COc1ccc(-c2noc(CN3CCc4cncnc4C3)n2)cc1,50.4
2,CC(C)[C@H](NS(C)(=O)=O)C(=O)NCc1cc(-c2ccco2)n[nH]1,54.3
3,CCCN(C(=O)c1ccccn1)c1nc2c(s1)CCc1c-2cnn1C,106
4,CC(C)c1ccc(C(CN)N2CCc3sccc3C2)cc1 (centres undefined),17.8
5,O=C(c1ccc[nH]1)N1C[C@H]2CC[C@@H]1CN(c1ncccn1)C2,21.7
6,Cc1nnc(N2C[C@H](C(=O)NCc3ccco3)[C@@H]3CCO[C@@H]3C2)s1,16.8
7,O=S(=O)(CCCn1cncn1)Cc1ccccc1Cl,19.7
8,Cc1cc(C(=O)N2C[C@@H]3CCCO[C@@H]3[C@H](N(C)C(C)C)C2)c(C)[nH]1,11.5
9,O=C(NCc1ccco1)[C@H]1C[C@@H]2CCN(c3cccc(F)c3)C[C@H]2O1,25
10,O=C(O)C1c2nc[nH]c2CCN1Cc1ccccc1-c1ccccc1 (centres undefined),28.8
11,COC[C@@H]1CC[C@H]2[C@H](CCN2S(=O)(=O)c2cccc(F)c2)O1,2.65
12,Cc1ccc(NC2CCN(C(=O)c3c(C)noc3C)CC2)nn1,28
13,CC(C)CO[C@H]1CN(S(=O)(=O)c2cn(C)cn2)[C@@H]2CCCO[C@H]12,1.01
14,Cc1nc(C(=O)N2CCN(S(C)(=O)=O)[C@@H]3CS(=O)(=O)C[C@@H]32)cs1,18.7
15,Cc1ccc2[nH]c(CO[C@H]3CN(C(=O)C4CC4)C[C@H]3F)nc2c1,4.05
16,CCc1c(C(=O)N2CCN(C)[C@@H]3CS(=O)(=O)C[C@@H]32)[nH]c2ccccc12,11
17,CC(=O)N1CCN(c2ccccc2CNc2ccc3[nH]ncc3c2)CC1,57.5
18,O=C1NCCN1C1CCN(Cc2coc(-c3ccc(F)cc3)n2)CC1,9.82
19,CC(C)(C)SCCN1CC(=O)N2CC[C@@H](O)C[C@H]2C1=O,10.6
20,CN1CCCCC1c1cncc(N2CCC(O)CC2)n1 (centres undefined),14.5
21,O=C([C@H]1COC[C@H]2CN(c3ncc(F)cn3)C[C@H]21)N1CCOCC1,1.71
22,COc1ccc(CNC(=O)c2ccc(=O)n(C)c2)cc1C,-2.08
23,CN(C)S(=O)(=O)N1C[C@H]2C[C@H](C(=O)NCc3ccccc3)[C@@H](C1)O2,3.64

row,SMILES,Percent Effect [%]
1,CC(C)c1cc(N2CCC(C(C)N3CCCC3)CC2)n2nccc2n1 (centres undefined),69.4
2,COCCN1C(=O)C[C@H]2[C@H]1CCN2C(=O)c1ccc[nH]1,22.6
3,COC[C@@]12CCO[C@@H]1CCN(Cc1ccc(C)s1)C2,-2
4,CN(Cc1cccnc1)[C@@H]1CN(Cc2ccccn2)[C@@H]2CCCO[C@H]12,8.33
5,COCCN1C[C@@H]2CN(Cc3ccc(C)s3)CCC[C@]2(C(=O)O)C1,-8.18
6,Cc1nc[nH]c1CN1C[C@@H]2CC[C@H](C1)N(C(=O)CCc1cnn(C)c1)C2,16.4
7,CN1CC(NC(=O)CCOc2cccc(Cl)c2)CC1=O (centres undefined),4.22
8,c1cncc(-c2ccc3c(c2)CCC32CCN(Cc3nccs3)CC2)c1,48
9,Cc1ccc(-c2nc(CN3CCc4nn(C)c(=O)cc4C3)co2)cc1,107
10,CN(CCCOc1ccccc1Cl)C(=O)CN1CCCCCC1=O,21.2
11,Cn1nc2c(cc1=O)CN(Cc1coc(-c3cccc(F)c3)n1)CC2,90.3
12,CCN1C[C@@H]2CN(C(=O)c3ccsc3)C[C@@H]2C1=O,-28.6
13,CS(=O)(=O)N1CCCC(Cc2ccnc3ccncc23)CC1 (centres undefined),80.2
14,Cn1nc2c(cc1=O)CN(Cc1nc(-c3ccco3)no1)CC2,91.4
15,O=C(NC1CC1)[C@@H]1C[C@@H]2CCN(Cc3ccccc3)C[C@@H]2O1,-7
16,COCCN(CC1CC1)c1nc(CCN)nc2sc(C)c(C)c12,32.7
17,CC(C)NC(=O)[C@]12COC[C@H]1CN(Cc1cnn(C)c1)C2,12.5
18,Cc1noc(C(C)Nc2ccc3oc(=O)[nH]c3c2)n1 (centres undefined),16.4
19,CCOc1ccc(CN2CCN(CCOC)[C@@H]3CS(=O)(=O)C[C@@H]32)cc1,25
20,O=C(NC1CC1)[C@H]1C[C@H]2OCC[C@H]2N(Cc2ccc(F)cc2)C1,2.78
21,CC(=O)N1CCN(C(=O)C(C)Nc2ccc3ncsc3c2)CC1 (centres undefined),28.9
22,O=C(NCC1(O)CCC1)c1c(O)cc(F)cc1F,-2.17
23,Cc1oncc1C(=O)N1CC[C@H]2[C@H](CO[C@@H]2CNS(C)(=O)=O)C1,28.6

row,SMILES,Percent Effect [%]
1,O=S(=O)(C1CC1)N1CCO[C@H]2[C@H](OCC3CC3)CC[C@@H]21,5.56
2,CC(C)NC(=O)c1nc2c(s1)CCCN2Cc1ccccc1,38.5
3,COc1cccc([C@@H]2N[C@H](c3nccs3)Cc3ccsc32)c1OC,9.86
4,CN(c1cccnn1)[C@@H]1CC[C@@H]2CN(Cc3cccc(C(=O)O)c3)C[C@@H]21,5.63
5,O=C(c1cncc(N2CC[C@@]3(O)CCNC[C@H]3C2)n1)N1CCCC1,0
6,CCn1ncnc1C1CC(=O)NCc2nc(N3CCCC3)sc21 (centres undefined),15.7
7,Cc1nn(C)c(C)c1-c1c(-c2ccccc2)ncn1[C@H](CO)C(=O)O,1.57
8,CC(C)c1nnc(N2C[C@@H]3CC[C@H](C2)N(Cc2ccccc2)C3)s1,59.5
9,c1cncc(NCCNC2CCSC2)c1 (centres undefined),62.9
10,Cc1cccc(CN2C(=O)CC[C@@H]3[C@H]2CCN3Cc2cccnc2)n1,29.4
11,CSCCCN1C(=O)CC[C@H]2CN(Cc3ncc[nH]3)CC[C@H]21,1.33
12,COc1cc(CNCCc2cnn(C)c2)cc2c1OCCO2,24.8
13,CCn1nc(C)c(CN(CCOC)C(=O)c2ccccc2N(C)C)c1C,21.7
14,O=C(CN1CCN(c2ncccn2)[C@@H]2CS(=O)(=O)C[C@@H]21)N1CCCCC1,-8.22
15,Cc1noc(C(C)Nc2ccc3oc(C)nc3c2)n1 (centres undefined),106
16,CN(CC(O)CO)c1nc(-c2cccnc2)nc2c1CCNC2 (centres undefined),7.85
17,CC(NC(=O)N1CCC(OCc2ccccc2)CC1)c1nncn1C (centres undefined),20.3
18,Cc1ccc(N2CC[C@@H]3[C@@H]2CCN3C(=O)c2cscn2)nn1,7.89
19,Cc1cc(O)ncc1NS(=O)(=O)c1cccc(F)c1F,95.2
20,Cc1ccccc1C(=O)NCc1ccc(N2CCNC(=O)C2)cc1,44.2
21,CCCSCC(=O)N1C[C@H]2CC[C@@H]1CN(c1ncccn1)C2,4.17
22,CNc1cc(-c2ccc(COCCN)cc2)c2cc[nH]c2n1,20.5
23,COc1ccc(CN2CCCC2)cc1Oc1ccc2c(c1)CC(CN)O2 (centres undefined),25.8
